PLC-gamma1 inh – inhibitors of human phospholipase C gamma1 | inhibition, % at 12.2 µM | AID 720700 | purified PLC-gamma1, fluorogenic substrate, fluorescence | P19174 | 370,000 compounds, 0.84% hits; in the data active = inhibition above about 9.5%
UHRF1 MBD2 ctr – human UHRF1 methylated DNA binding inhibitors | inhibition, % at 4.4 µM | Q96T88 | UHRF1 binding to methylated oligo, TR-FRET | 370,000 compounds, 0.75% hits; in the data active = inhibition above about 21%;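 also: UHRF1 SRA domain binding a hemimethylated CpG hairpin DNA probe; 0% = median of test compound wells and 100% = reference inhibitor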
MBD2 DNA inh – blocks human MBD2 binding to methylated DNA. inhibition, % at 4.4 µM. Q9UBB5. TR-FRET, MBD2 binding to methylated oligonucleotide. 370,000 compounds, 0.31% hits; in the data active = inhibition above about 13%
PLC-beta3 inh – inhibitors of human phospholipase C beta3. Q01970. Purified PLC-beta3, fluorogenic substrate, fluorescence. inhibition, % at 12.2 µM. 370,000 compounds, 0.18% hits. AID 720704;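 also: 0% = median of compound wells on plate and 100% = full blocker control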
LEDGF integ inh – blocks HIV-1 LEDGF/p75-dependent DNA integration; TR-FRET IN-LEDGF/p75 DNA integration, Eu/Cy5; inhibition, % at 3.7 µM; 370,000 compounds, 0.64% hits;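 active = inhibition above the screen-wide mean plus 3 SD, cut at about 13% in these data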;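 also: signal is the Cy5 over europium emission ratio at 671 and 618 nm; 0% = plate median of compound wells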
PLCgamma1 ctr – counter-screen for PLC-beta3 inhibitors: inhibitors of human PLC-gamma1. shares compounds with PLC-gamma1 inh. purified PLC-gamma1, fluorogenic substrate, fluorescence. inhibition, % at 12.3 µM. 3,300 compounds, 3.1% hits. AID 743258; in the data active = inhibition above about 9.5%
PLCb3 confirm – human PLC-beta3 inhibition, confirmation; inhibition, % at 12.3 µM; AID 743261; shares compounds with PLC-gamma1 inh; 3,300 compounds, 1% hits; purified PLC-beta3, fluorogenic substrate fluorescence
Starred values were filed as active, the others as inactive; / = no result given. Compounds with a hit are over-represented: about 2.3% of the library has one in this group of screens. Rule as the data show it, unless noted: active = inhibition above about 11%; inactive = the rest.

SMILES	PLC-gamma1 inh	UHRF1 MBD2 ctr	MBD2 DNA inh	PLC-beta3 inh	LEDGF integ inh	PLCgamma1 ctr	PLCb3 confirm
Cc1nn(CCC(=O)NNC(=O)Nc2ccc(Cl)cc2)c(C)c1[N+](=O)[O-]	5	2	-1	0	7	/	/
O=C(c1ccco1)N1CCN(Cc2cc(=O)c(OCc3ccc([N+](=O)[O-])cc3)co2)CC1	11*	2	0	4	4	-2	-3
COc1ccc(N=Cc2c(C)[nH][nH]c2=O)cc1	9.9*	-6	-7	8	-1	1	1
O=C(/C=C/c1cccc(F)c1)NNC(=O)c1ccncc1	-2	2	1	-6	1	/	/
COC(=O)[C@H](C)NC(=O)/C=C/c1ccc(OC)cc1	9.8*	2	-2	10	6	7	3
O=C(c1ccccc1)c1ccc2c(c1)OCCCO2	2	0	-5	-3	3	/	/
CN(C)S(=O)(=O)c1ccc(C(=O)N2CCCC2c2nc3ccccc3s2)cc1 (centres undefined)	8	1	4	11*	1	6	4
CCCCOC(=O)n1c(=O)oc2cc(S(=O)(=O)N3CCCCC3)ccc21	11*	0	-3	1	-1	-3	-1
Cc1ccc(OCCOc2ccc(Cl)cc2Cl)c(Br)n1	3	0	0	0	0	/	/
CCc1ccccc1NCC(=O)Nc1ccc(Cl)c(C(F)(F)F)c1	12*	-1	-8	8	1	-1	1
O=C(CSc1nnc(SCc2cccc3ccccc23)s1)c1ccc(F)cc1	-2	-3	-4	-3	-1	/	/
Cc1cccc[n+]1CC(=O)Nc1ccc([N+](=O)[O-])cc1Cl	14*	3	-4	7	1	-3	0
COc1ccc(C2SCC(=O)N2CCCN(C)C)cc1 (centres undefined)	8	4	4	13*	2	-5	0
Cn1cc(-c2nnnn2-c2ccccc2)c(=O)c2ccccc21	5	4	1	12*	2	-21	0
COCCCNC(=S)Nc1c(C)cc(C)cc1C	13*	4	2	6	7	-5	-4
COC(=O)NC(NC(=S)Nc1ccc([N+](=O)[O-])cc1)C(Cl)(Cl)Cl (centres undefined)	5	1	-6	12*	1	5	7
O=C(NCCCN1CCN(c2ccc(F)cc2)CC1)NCc1ccccc1	3	3	-2	3	1	/	/
CCOC(=O)C1CCN(C(=O)C(C)(C)NC(=O)Nc2ccc3c(c2)CCC3)CC1	-3	3	4	-18	-2	/	/
COc1ccc(C(C(=O)N(C)C2CCCC2)N(Cc2ccc(F)cc2)C(=O)c2cc(C)on2)cc1OC (centres undefined)	4	0	-5	-1	4	/	/
O=C1CN(C(=O)c2ccccc2[N+](=O)[O-])C(c2ccccc2)c2cc(Br)ccc2N1 (centres undefined)	9.7*	-3	-5	-5	3	-3	-9
O=C(CCc1ccccc1)Nc1ccccc1[N+](=O)[O-]	5	-2	0	2	2	/	/
COC(=O)C1CN(Cc2cn(Cc3ccc(F)cc3)nn2)CCS(=O)(=O)N1Cc1ccc(C)cc1 (centres undefined)	1	0	-2	-1	-3	/	/
COC(=O)[C@H](C(C)C)N(Cc1cn(Cc2ccc(C)cc2)nn1)S(=O)(=O)c1ccc(F)cc1Br	2	0	4	4	0	/	/
NC(Cc1ccc(C(F)(F)F)cc1)c1csc(NC(=O)NCCc2ccccc2)n1 (centres undefined)	12*	3	10	-3	6	-7	1
O=C(Cc1ccccc1)Nc1ccccc1Sc1ccccc1	-1	-1	1	-1	-3	/	/
SMILES	PLC-gamma1 inh	UHRF1 MBD2 ctr	MBD2 DNA inh	PLC-beta3 inh	LEDGF integ inh	PLCgamma1 ctr	PLCb3 confirm
CCCn1c(NC(=O)c2ccccc2)nc(Cc2ccccc2)c1-c1ccc(OC)cc1	-13	0	5	-15	13	/	/
COC(=O)c1cccc(N2C(=O)C[C@](Sc3ccc(OC)cc3)(C(=O)N3CCOCC3)[C@H]2c2ccc(OC)cc2)c1	15*	5	-6	6	6	-5	0
O=C(COC(=O)c1cnccn1)c1ccccc1	-1	2	7	12*	-2	-4	0
C[C@H](O)[C@@H]1CN2CCc3ccc(-c4ccc5c(c4)OCO5)cc3[C@@H]2C[C@@H]1N(C)C(=O)Nc1ccccc1	0	0	-4	-1	6	/	/
C#CCNC(=O)C[C@H]1C[C@@]2(C(=O)OC)C(=C[C@H](COCc3ccccc3)O[C@@H]2C)N(Cc2cccc3ccccc23)C1=O	-1	0	0	0	-2	/	/
CCN(Cc1ccccc1)C(=O)C1C2C=CC3(CN(Cc4ccccc4)C(=O)C13)O2 (centres undefined)	3	-1	0	0	0	/	/
O=C(Cn1nnc(-c2ccc(N3CCOCC3)cc2)n1)c1cccc(F)c1	0	0	0	-6	-3	/	/
CS(=O)(=O)N1CCN(c2ccccc2NC(=O)c2ccc([N+](=O)[O-])o2)CC1	9.9*	1	-2	2	0	3	1
COC(=O)[C@]12C[C@H](CC(=O)N3CCN(C(=O)c4ccco4)CC3)C(=O)N(Cc3ccccc3)C1=C[C@H](COCc1ccccc1)O[C@@H]2C	1	-1	-2	-1	0	/	/
CC(C)CNC(=O)OCc1cn(Cc2cc(F)ccc2F)nn1	0	-1	-2	-3	-4	/	/
COC(=O)[C@]12C[C@H](CC(=O)NCc3ccc(OC)c(OC)c3)C(=O)N(Cc3ccc(Cl)cc3Cl)C1=C[C@H](C(C)(C)C)O[C@@H]2C	-1	-3	-4	1	-1	/	/
CCOc1ccc(C(=O)Nc2ccc3c(c2)OCCO3)cc1[N+](=O)[O-]	10*	2	-1	4	2	-1	0
C[C@@H]1CCC(=O)N(CC[C@H](Oc2ccccc2)c2ccccc2)CC1	13*	4	-5	4	3	2	2
COc1cccc(/C=C2\CC3(OC(=O)c4ccco4)CCCN2C3)c1 (centres undefined)	1	0	3	-4	-3	/	/
COc1ccc2c(OC)cc(=O)n(C)c2c1	13*	-4	3	3	6	-7	-5
COC(=O)C1C(c2ccccc2)C(C(=O)N2CCOCC2)C1c1ccccc1 (centres undefined)	-1	5	-2	15*	-2	-2	3
Cc1ccc(N2CC(C(=O)OCC(=O)NNC(=O)c3ccccc3)CC2=O)cc1 (centres undefined)	11*	0	-6	-4	3	3	3
COc1ccc(OC)c(S(=O)(=O)N2CCC(C(=O)NCC3COCCO3)CC2)c1 (centres undefined)	1	0	1	2	0	/	/
O=C(CCS(=O)(=O)c1ccccc1F)Nc1ccc(N2CCN(Cc3ccccc3)CC2)cc1	11*	3	-7	4	4	3	6
CN1CCc2ccccc2C1C1CCNCC1 (centres undefined)	0	-1	-4	0	-1	/	/
O=S(=O)(Cc1ccc(Cl)cc1)C1CCCCC1O (centres undefined)	11*	4	1	5	11	-4	-1
CCCCOc1ccc(C(=O)NC2CCCCN(CC)C2=O)cc1 (centres undefined)	2	-2	-2	3	3	/	/
COc1ccccc1-c1nnc2sc(COc3ccc(Cl)cc3Cl)nn12	0	0	1	3	-2	/	/

Bioassay records from PubChem.
